# Reference: PubChem BioAssay AID2401 (Southern Research Specialized Biocontainment Screening …, 2010)
# Among all 2,200 compounds or so, about 530 (24%) were called active. Only a sample is shown. Measured potencies and affinities stand elsewhere. A number with no mark means an inactive call.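 How the source made its calls: active means inhibition above a set limit at one or more concentrations of the dose series; inactive means inhibition under that limit at every dose.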
# Assay: nmpC-GFP reporter counter-screen in S. Typhimurium, dose response, counter-screen for PhoP regulon inhibitor project, Salmonella Typhimurium, GFP fluorescence (AID 2401);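 further: S. typhimurium with Mg-insensitive nmpC-GFP reporter grown at 10 µM Mg2+; drop in reporter fluorescence reflects general culture growth inhibition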
# Conditions: 4 h; series mostly up to 150 µM; inhibition: at the top concentration
row,SMILES,inhibition
1,CC(=O)c1c(C)nc(-c2ccc(Cl)cc2)nc1N=CN(C)C,0.07%
2,O=C1CN(C(=O)COC(=O)CCC(=O)c2ccc3c(c2)OCCO3)c2ccccc2N1,-0.13%
3,Cc1cccc(-n2c(N)cc(=O)[nH]c2=S)c1C,25.7%
4,Oc1cccc2ccc[n+](CC(O)Cn3c4ccccc4c4ccccc43)c12 (stereo not given),-8.84%
5,OCCN(CCO)CC(O)Cn1c2ccccc2c2ccccc21 (stereo not given),-5.12%
6,Cc1cc(C)c(C#N)c(SCc2cn3ccccc3n2)n1,1.99%
7,CCCCNC(=O)Oc1cccc(N2CCCC2=O)c1,31.2%
8,COc1ccc(Cl)cc1C(=O)CSc1nc(N)cc(N)n1,-10.7%
9,COc1ccccc1N1CCN(C/C(O)=C(\C#N)c2nc(-c3ccccc3)cs2)CC1,34%
10,Cc1nc(-c2ccccc2)cc(=O)[nH]1,-19.9%
11,CC(CCc1ccccc1)NC(=O)c1ccccc1 (stereo not given),-8.81%
12,Cn1c(NCc2ccccc2O)nc2ccccc21,-7.98%
13,COCC(=O)N=Nc1c(O)[nH]c2ccccc12,-11.6%
14,C/C(=N\NC(=S)Nc1ccc(F)cc1)c1ccc2c(c1)OCCO2,-15.3%
15,Nc1nonc1C(=O)NCCN=Cc1cc(Cc2ccccc2)cc(Br)c1O,22.3%
16,Nc1nonc1-n1nnc(C(=O)N/N=C/c2ccc(Br)cc2)c1CSC1=NCCS1,5.01%
17,COc1cccc(C=NCCNC(=O)c2nonc2N)c1O,6.54%
18,COC(=O)Cc1c(C)nc2nc(NCc3ccc(Cl)cc3)[nH]n2c1=O,10.4%
19,CC(C)CNC(=S)NC1CCCC1,-23.4%
20,O=C(OCC(=O)c1ccccc1Cl)c1cnccn1,-6.43%
21,Cc1ccc(C(=O)C2COC(=O)C2)cc1 (stereo not given),34.6%
22,COc1ccc(S(=O)(=O)N2CCN(C(=O)c3c(C)nn(-c4ccccc4)c3Cl)CC2)cc1,-2.31%
23,COc1ccccc1CC(=O)N1CCN(c2ccccn2)CC1,-17.2%
24,COc1ccc(-n2c(C)cc(C(=O)Cn3nc(C(=O)O)c4ccccc4c3=O)c2C)cc1,4.51%
25,O=C(CN1CCCCC1)Nc1cccc2c1OCO2,-1.21%

row,SMILES,inhibition
1,COc1ccccc1NS(=O)(=O)c1cc(NC(=S)Nc2cc(C)cc(C)c2)ccc1Cl,-3.8%
2,O=S(=O)(Nc1cc(Sc2cccc3cccnc23)c(O)c2ccccc12)c1ccc(F)cc1,8.76%
3,O=C(c1ccco1)N1CCN(c2ncnc3c2[nH]c2ccccc23)CC1,16.8%
4,COCCCNc1ccnc2c(Cl)cccc12,21.8%
5,COC(=O)c1ccc(Sc2ccccc2NS(=O)(=O)c2ccc(C)cc2)nc1,-13.9%
6,CN(CC(=O)NCc1cccc(F)c1)C(=O)c1ccco1,-15.9%
7,CC(=O)Nc1cccc(-c2csc(Nc3cccc(C)n3)n2)c1,-14.5%
8,Cc1ccc(-n2c(C)cc(C3=NNC(=NC4CC4)SC3)c2C)cc1C,-9.06%
9,COc1ccc(NC(=O)c2sccc2SCC#N)cc1,-16.1%
10,CCOC(=O)CN1C(=O)C(C)(C)Oc2ccc(C(=O)Nc3ccccc3OC)cc21,-23.6%
11,C=CCSC1=Nc2sccc2C2=NC(=O)CN12,-27.7%
12,Cc1ccn2cc(CSc3ccccc3N)nc2c1,-24.9%
13,COc1cccc(N=Cc2c[nH][nH]c2=O)c1,3.08%
14,CO/N=C\CC(=O)Nc1ccc(F)cc1,-33.4%
15,COc1ccccc1N1CCN(C(=O)CSc2nc3ccccc3o2)CC1,-12.1%
16,CCC(C)NC(=O)c1ccccc1NC(=O)C(C)N(c1ccccc1)S(C)(=O)=O (stereo not given),-16.5%
17,FC(F)(F)COc1nc(OCC(F)(F)F)nc(N2CCN(c3ccccc3)CC2)n1,-20.4%
18,CC(=O)Nc1nc2nc(-c3ccccc3)cc(-c3ccccc3)n2n1,3.38%
19,Cc1cccc(Sc2c([N+](=O)[O-])ncn2C)c1,14.8%
20,S=C(NCc1cccnc1)Nc1ccc(Cl)c(Cl)c1,18.6%
21,Cn1ccnc1C(O)c1ccc(OCc2ccccc2)cc1 (stereo not given),6.64%
22,O=C(c1cnsn1)N1CCN(c2ccccc2)CC1,-32.8%
23,O=C(Nc1ccc(F)cc1)c1ccccc1F,-15.6%
24,CC(C)(C)NS(=O)(=O)c1ccc(CCC(=O)N2CCOCC2)cc1,-24.9%
25,O=c1ccc2ccc(Oc3ccc([N+](=O)[O-])cc3[N+](=O)[O-])cc2o1,-5.81%

row,SMILES,inhibition
1,O=[N+]([O-])c1ccc(-n2nnnc2-c2ccccc2)c([N+](=O)[O-])c1,24.5%
2,O=C(Nc1ccccc1)Oc1ccc[nH]c1=O,17.1%
3,Cc1ccc(N)cc1-n1c(C)ccc1C,7.88%
4,O=C(CC(NS(=O)(=O)c1ccc(Cl)cc1)c1ccco1)N1CCc2ccccc21 (stereo not given),-10.5%
5,CC1CCN(C(=O)c2ccc3c(c2NCCO)C(=O)c2ccccc2C3=O)CC1,6.14%
6,CC(=O)Cn1cnc2sc(-c3ccccc3)cc2c1=O,-20.4%
7,COCCn1cc(C(=O)N2CCC(C)CC2)c2c3ccccc3n(C)c2c1=O,-24.8%
8,Oc1ccccc1-c1nc(/C=C/c2ccccc2)nn1-c1ccccc1,-15.6%
9,Cc1ccc(Cn2cnc3ccccc32)cc1,-24.4%
10,O=C(NCCCc1ccccc1)Nc1cccc(Cl)c1,-6.65%
11,COc1cc(NC(=O)Nc2cccc(Cl)c2)c(OC)cc1NC(=O)CN1CCCCC1,1.04%
12,CCCOc1ccc(C(=O)C(CCC(CNCC)C(=O)c2ccc(OCCC)cc2)CNCC)cc1 (stereo not given),11.4%
13,O=C1c2ccccc2C(=O)N1CCc1csc(-c2cccc(Cl)c2)n1,-25.4%
14,CCOC(=O)c1ccc2c(c1)C(=O)N(C1CCCCC1)C2=O,-9.18%
15,CC(=O)c1ccc(NC(=S)NC(NC(=O)c2ccco2)C(Cl)(Cl)Cl)cc1 (stereo not given),26%
16,O=[N+]([O-])c1cccc(CN(CCO)Cc2ccccc2)c1,-14.6%
17,Nc1nc(CSc2nc3ccccc3[nH]2)nc(N2CCOCC2)n1,-10.8%
18,COC(=O)c1ccc(C(=O)OC)c(NC(=O)COc2ccccc2OC)c1,-16.4%
19,CCN(CC)c1ccc(S(=O)(=O)Nc2cc(Cl)ccc2Cl)cc1NC(=S)NC(=O)C1CCCC1,-23.8%
20,O=C1/C(=C/c2ccccc2)NC(=S)N1C(c1ccccc1)c1ccccc1,-5.32%
21,Fc1cc(Br)ccc1NC(=S)Nc1ccccc1,-47.3%
22,CCN(CC)S(=O)(=O)c1cccc(NC(=O)Nc2cccc(C(F)(F)F)c2)c1,-36.2%
23,Nc1ccc2c(c1)C(=O)N(CC1CCCO1)C2=O (stereo not given),4.4%
24,Cc1cccc(C(=O)O/N=C2\CCSc3ccc(C)cc32)c1,-18.9%
25,CCOC(=O)c1cnc2ccc(OC)cc2c1Nc1ccc2c(c1)OCCO2,-24.2%
